# Screens (PubChem)
# Vif inh – inhibitors of HIV Vif; AID 602346; HEK293T cells, Vif self-association by quenched fluorescence, imaging, 24 h; inhibition, % at 7.49 µM; actives 0.35% (n = 340,000); in the data active = inhibition above about 50%, passing the limit was not always enough; inconclusive = no clear call, values can overlap the other calls; inactive = below about 31%
# Cardio protect – modulators protecting cardiomyocytes from myocardial damage; H9c2 cardiomyocytes, H2O2 injury protection, ATPLite, 2 h; protection from H2O2 cell death, % at 20 µM; actives 0.63% (n = 360,000); AID 588492;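 active = compounds giving at least 50% protection of heart cells from peroxide-induced death in the single-dose screen, raw or plate-pattern-corrected value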;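 also: 0% = DMSO wells with peroxide and 100% = DMSO wells without peroxide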
# ARNT-TACC3 inh – disruptors of human ARNT/TACC3 interaction. AlphaScreen His-ARNT PAS-B/GST-TACC3 binding, luminescence; TACC3 fragment carries E629A point mutation. Q9Y6A5. actives 0.66% (n = 390,000). inhibition, % at 9.99 µM. AID 623870;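 active = mean inhibition of replicates at least 50% and at least half of replicates each reaching 50%; inconclusive = half or more replicates reach 50% but mean below 50%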;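 also: 0% = complete ARNT plus TACC3 wells and 100% = ARNT alone without TACC3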
# Glyco luc inh – N-linked glycosylation inhibition; D54 ERlucT glycosylation luciferase reporter, 24 h; percent of 100 nM tunicamycin response; actives 0.23% (n = 360,000); AID 588692; reporter increase, % at 12.5 µM;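 active = mean luciferase reporter signal, scaled so untreated is 0 and the glycosylation-blocking control 100, at or above a set limit in every replicate; inconclusive = mean reaches the limit but not every replicate does; inactive = mean below the limit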;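 also: luciferase carries N-glycosylation sites so blocking glycosylation raises the light; 0% = median of neutral control wells and 100% = median of 100 nM tunicamycin wells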
# aDG glyco act – alpha-DG glycosylation activation. actives 0.22% (n = 360,000). Pro5-aDG cells, alpha-DG glycosylation AlphaScreen (IIH6); 0% Pro5, 100% B10-LARGE cell signal. activation, % at 10 µM. AID 624168;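 active = activation of at least 8% versus controls, or a plate z-score of at least 8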;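 also: Pro5 are CHO cells carrying HIG-tagged alpha-DG that lacks glycosylation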
# Numbers without * were called inactive; ? = inconclusive; . = not tested or not shown; + = active, no number. The list is not random: actives were taken first. Their share in the collection is about 1.7%.
SMILES,Vif inh,Cardio protect,ARNT-TACC3 inh,Glyco luc inh,aDG glyco act
COc1cccc(-c2sc3ccc(OC)cc3c2-c2ccc(OCCN(C)C)cc2)c1,9.3,-11.4,8.6,-10.5,8.6*
COC(=O)C[C@@H]1CC[C@H]2[C@H](COc3ccc(NC(=O)Nc4cc(C)cc(C)c4)cc3C(=O)N2C)O1,.,.,1.3,.,.
Cn1c(C(=O)NCc2cccs2)cc2c(=O)n(C)c3ccccc3c21,-1.1,68.4*,-7.4,0.9,-0.1
O=C1CC(N2CCc3ccccc32)C(=O)N1c1ccccc1 (stereo not given),-5.0,3.6,-2.2,1.5,0.1
Oc1c(Br)cc(Br)cc1/C=N/c1nc2c(s1)CCCC2,-1.7,59.3*,0.9,0.3,0.0
CCN=c1scc(C)n1/N=C/c1ccc(O)c(O)c1O,13.0,17.2,79.5*,-0.2,-0.2
COCC(=O)NC[C@H]1[C@@H](c2ccc(C3=CCCC3)cc2)[C@H](CO)N1C(C)=O,.,.,-13.1,.,.
CCN1C/C(=C\c2cccc([N+](=O)[O-])c2)C(=O)/C(=C/c2cccc([N+](=O)[O-])c2)C1,70.1*,-24.5,1.0,-23.2,-0.7
Oc1ccc(CNc2ccccc2F)c2cccnc12,-20.2,45.2,48.8*,0.1,0.1
Cc1cc(C)n(CC(=O)N/N=C/c2cc([N+](=O)[O-])ccc2O)n1,-0.3,43.9,72.2*,2.9,-0.3
Oc1ccc2ccccc2c1/C=N/c1nc2c(s1)CCCC2,3.6,-5.0,15.1,2.7,-0.1
CCN=C1SC(C(=O)Nc2cc(Cl)cc(Cl)c2)CC(=O)N1CC (stereo not given),12.2,4.3,+,4.1,0.4
CCC(=O)Oc1ccc2c(C)cc(=O)oc2c1C,-6.7,58.8*,6.7,-5.3,-0.3
O=c1[nH]c(CN2CCCC2)nc2sc3c(c12)CCC3,17.4,55.8*,3.9,2.0,0.4
COC(=O)c1cccc(NC(=S)NCCC2=CCCCC2)c1,55.1*,-5.9,4.5,-1.5,0.3
O=S(=O)(c1ccc(NC(=S)N/N=C/c2ccc(O)c(O)c2)cc1)N1CCOCC1,-10.9,6.4,6.0,-0.7,-0.1
O=C(C[C@H]1C=C[C@H](NC(=O)Nc2ccccc2)[C@H](CO)O1)NCc1ccccn1,.,.,3.2,.,.
COC(=O)c1ccccc1NC(=O)c1nc2nc(C)cc(C)n2n1,-2.6,61.4*,19.1,-1.5,0.2
COc1ccc(C(=O)COc2ccc3c(C)cc(=O)oc3c2)cc1,-2.8,1.8,-5.0,-0.2,-0.1
O=C(O)c1ccc(CN2C(=O)c3cccc4c([N+](=O)[O-])ccc(c34)C2=O)cc1,25.8,-0.6,1.7,31.0*,-0.1
Cc1ccc(NC(C)C(=O)N/N=C/c2ccc([N+](=O)[O-])s2)cc1 (stereo not given),-26.5,-11.3,-20.7,2.2,5.4
COC(=O)c1ccc(NC(=S)NCCC2=CCCCC2)cc1,-9.3,-19.7,-3.4,-1.4,0.3
COc1cc(/C=N/NC(=O)C2=NNC(=O)C2C)ccc1O (stereo not given),-0.7,-1.2,2.2,1.0,0.1
Cc1n[nH]c(=S)n(NC(=O)CC(=O)Nn2c(=S)[nH]nc(C)c2=O)c1=O,-3.7,-10.1,67.4*,6.9,0.4
CC(C)NC(=O)Nc1cccc2c1O[C@@H](CN(C)S(=O)(=O)c1ccccc1)[C@H](C)CN([C@H](C)CO)C2=O,.,.,-10.3,.,.
SMILES,Vif inh,Cardio protect,ARNT-TACC3 inh,Glyco luc inh,aDG glyco act
COc1ccc2[nH]c(=O)c(CNc3cccc(C)c3)cc2c1,-2.3,31.4,1.1,-1.6,0.0
CC(=O)N1[C@@H]2Cn3c(ccc(C4=CCCC4)c3=O)[C@H]1[C@@H](C(=O)N[C@@H](C)c1ccccc1)[C@@H]2CO,.,.,-5.6,.,.
CCOc1ccccc1N(CC(=O)NCC1CCCO1)C(=O)CCC(=O)Nc1nccs1 (stereo not given),60.6*,4.6,-20.3,0.9,-0.1
Cc1nn2c(-c3ccccc3)nnc2c2ccccc12,-14.0,3.3,4.1,4.8,-0.2
O=C(CCn1c(=S)[nH]c2ccccc2c1=O)Nc1cccc(Cl)c1,-6.8,4.1,1.6,10.7,0.0
Cc1cc(C)c(S(=O)(=O)N2CCCOC2CNC(=O)C(=O)NCCCn2ccnc2)c(C)c1 (stereo not given),8.0,11.2,-17.0,3.4,-0.3
Cc1cc(C(F)(F)F)n2nc(-c3cnn(C)c3C(F)(F)F)cc2n1,67.6*,0.8,5.5,3.0,-0.1
N#Cc1c(-c2ccco2)cc(-c2ccccn2)nc1N,-4.0,88.0*,17.4,3.5,0.0
C[C@@H]1CN([C@@H](C)CO)C(=O)c2cc(NS(=O)(=O)c3cccs3)ccc2O[C@@H](C)CCCCO[C@@H]1CN(C)Cc1ccncc1,.,.,8.0,.,.
COc1ccccc1-c1csc(C(NC(C)=O)c2cccc(F)c2)n1 (stereo not given),-5.5,-6.3,.,32.8*,0.2
Cc1noc(C)c1S(=O)(=O)Nc1ccc2c(c1)C(=O)N([C@@H](C)CO)C[C@@H](C)[C@@H](CN(C)C(=O)Nc1ccc3c(c1)OCO3)OCCCC[C@@H](C)O2,.,.,7.2,.,.
CC1C(=O)NN=C1C(=O)N/N=C\c1ccc(O)cc1O (stereo not given),-6.8,6.1,78.9*,2.2,-0.3
COC(=O)c1ccc(C)c(NS(=O)(=O)c2ccc(OC)cc2)c1,9.5,2.1,3.7,16.0,-0.1
Cc1ccc(-n2c(SCC(=O)Nc3ccc4c(c3)OCO4)nnc2-c2cccs2)cc1,75.9*,-8.1,-1.3,-2.8,-0.2
C[C@H]1CN([C@@H](C)CO)C(=O)c2cc(NS(=O)(=O)c3ccccc3)ccc2O[C@@H]1CN(C)C(=O)Nc1ccccc1,.,.,0.6,.,.
CC(C)(C)OC(=O)NCCCCCNC(=O)c1[nH]cnc1C(=O)Nc1ccc(Cl)cc1,-7.5,65.8*,-3.2,10.2,1.8
O=C(NC(O)C(=O)c1cccs1)c1cccnc1 (stereo not given),7.8,83.2*,0.5,-0.2,-0.4
COc1ccc(Nc2nc3ccccc3n3cnnc23)cc1,0.8,23.0,-0.1,0.2,-0.2
C/C(=N/NC(=O)c1ccc(C(C)(C)C)cc1)c1ccccn1,13.0,18.5,65.3*,-14.3,-0.2
C[C@H](CO)N1C[C@H](C)[C@H](CN(C)S(=O)(=O)c2ccc(Cl)cc2)OCCCC[C@H](C)Oc2ccc(NS(=O)(=O)c3cccs3)cc2C1=O,.,.,-5.6,.,.
O=C(NCc1ccccn1)c1ccc(/C=N/O)nc1,2.7,13.8,38.2*,1.1,-0.2
CC1=Nn2c(nnc2-c2ccccc2F)SC1,3.7,3.2,2.7,1.0,0.3
CCOc1ccc(-c2nnc(SCC(=O)Nc3ccc4c(c3)c3ccccc3n4CC)n2N)cc1,37.3,-18.6,2.2,73.3*,-0.4
COc1ccc(CN2C[C@@H](O)COC[C@H]3O[C@@H](CC(=O)NCc4ccncn4)CC[C@@H]32)cc1,.,.,-0.6,.,.
C[C@@H]1CN([C@H](C)CO)C(=O)c2cc(NC(=O)Nc3ccc(C(F)(F)F)cc3)ccc2O[C@@H](C)CCCCO[C@@H]1CN(C)Cc1ccc(C(=O)O)cc1,.,.,10.2,.,.
